13 molecules from PubChem BioAssay (EPA / NIEHS) can be followed below.

In assay [1] the target is Androgen receptor (Homo sapiens) (UniProt P10275). The assay is described as follows: ATG_AR_TRANS: Attagene TRANS-FACTORIAL HepG2 Assay for human Androgen Receptor (AR) (AID 2282973). Conditions: HepG2 Attagene TRANS-FACTORIAL AR reporter transcription. The method, boiled down:
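HepG2 cells transiently transfected with AR-Gal4 chimera and GAL4-UAS reporter units; chemical exposure 24 h. Reporter mRNA quantified by RT-PCR with fluorescent labelling and capillary electrophoresis; gain-of-signal fitted against DMSO.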

Assay [2] can be described thus: Tanguay_ZF_120hpf_MUSC: Oregon State University Tanguay Lab 120 Hour Post-fertilization zebrafish Assay for Muscle Malformation (AID 2284401; active means hit-call score of the fitted dose curve at least 0.9, where 1 is the maximum; inactive means score below 0.9). The method, boiled down:
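Dechorionated Tropical 5D wild-type zebrafish embryos exposed statically from 6 to 120 hpf at 28C, one per well, in 0.64% DMSO. Muscle malformation scored present/absent by brightfield microscopy at 120 hpf, fitted against DMSO.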

Assay [3] deals with Cytochrome P450 2C18 (Homo sapiens) (UniProt P33260). The assay is described as follows: NVS_ADME_hCYP2C18: NovaScreen (NVS) CYP450-related Enzyme Activity (ADME) Assay for human CYP2C18 (AID 2283103; active means hit-call score of the fitted dose curve at least 0.9, where 1 is the maximum; inactive means score below 0.9). The method, boiled down: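 Cell-free recombinant human CYP2C18 with fluorogenic substrate; fluorescence intensity read 0.5 h after dosing. Single-point screen at 10 uM in duplicate, then concentration-response up to 20 uM; loss of signal fitted against acetonitrile baseline.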
Sequence of Cytochrome P450 2C18 (Homo sapiens) (P33260 whole entry, looked up): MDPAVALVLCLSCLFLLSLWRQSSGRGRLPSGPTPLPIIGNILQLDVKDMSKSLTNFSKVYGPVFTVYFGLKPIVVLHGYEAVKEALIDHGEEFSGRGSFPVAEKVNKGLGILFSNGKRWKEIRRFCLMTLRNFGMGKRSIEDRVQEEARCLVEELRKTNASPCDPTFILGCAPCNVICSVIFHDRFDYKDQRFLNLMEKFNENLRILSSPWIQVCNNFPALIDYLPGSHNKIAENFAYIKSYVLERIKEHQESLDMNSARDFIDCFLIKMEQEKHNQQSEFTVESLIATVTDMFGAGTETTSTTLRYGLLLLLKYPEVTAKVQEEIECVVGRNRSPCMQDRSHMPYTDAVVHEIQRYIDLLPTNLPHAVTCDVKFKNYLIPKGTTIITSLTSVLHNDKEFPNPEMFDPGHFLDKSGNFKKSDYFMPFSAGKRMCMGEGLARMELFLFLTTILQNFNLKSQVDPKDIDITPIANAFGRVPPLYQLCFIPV

The next assay relates to rat CYP2B1, gene 24300. The assay is described as follows: NVS_ADME_rCYP2B1: NovaScreen (NVS) CYP450-related Enzyme Activity (ADME) Assay for rat CYP2B1 (AID 2283117). The method, boiled down:
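Recombinant rat CYP2B1 with fluorogenic substrate, read at 0.75 h. Primary screen in duplicate at 10 uM; compounds meeting threshold (e.g., 30% inhibition) re-run in concentration-response up to 20 uM. Fitted against acetonitrile control.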

Assay [4] in a line: CCTE_Harrill_HTTr_Apoptosis_PRF_DMEM_12hr: (Pilot) CCTE's 12-hour Apoptosis Assessment for the High-Throughput Transcriptomics (HTTr) Platform, in MCF-7 cells cultured in phenol red-free DMEM + 10% charcoal-stripped fetal bovine serum, Harrill Lab (AID 2283985; active means hit-call score of the fitted dose curve at least 0.9, where 1 is the maximum; inactive means score below 0.9). The method in brief: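 MCF-7 cells in phenol red-free DMEM with 10% charcoal-stripped FBS, eight-point dilution series, 12 h exposure. Caspase-3/7 activation imaged by high content imaging with CellEvent Green reagent; bidirectional fit vs DMSO.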

For assay [5], the target named is human Peroxisome Proliferator-activated Receptor delta (PPARd), PPARD (gene 5467) (UniProt Q03181). The assay is described as follows: ATG_PPARd_TRANS: Attagene TRANS-FACTORIAL HepG2 Assay for human Peroxisome Proliferator-activated Receptor delta (PPARd) (AID 2283002). The method, boiled down:
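Fluorescence from capillary electrophoresis of labelled RT-PCR reporter fragments gives the signal; DMSO sets baseline. Cells: HepG2 transiently carrying GAL4-UAS reporter units plus chimeric nuclear receptor-Gal4 proteins, exposed to chemicals for 24 h.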

The target of assay [6] is Peroxisome proliferator-activated receptor gamma (Homo sapiens) (UniProt P37231). Nature of the assay: ATG_PPARg_TRANS: Attagene TRANS-FACTORIAL HepG2 Assay for human Peroxisome Proliferator-activated Receptor-gamma (PPARg) (AID 2283007). The method, boiled down:
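Gain-of-signal endpoint relative to DMSO, derived from reporter mRNA levels quantified by RT-PCR and capillary electrophoresis. Cells were HepG2 transiently expressing a chimeric NR-Gal4 construct with GAL4-UAS reporters, exposed to chemicals for 24 h.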

The target in assay [7] is Nuclear receptor subfamily 1 group I member 2 (Homo sapiens) (UniProt O75469). The assay is described as follows: ATG_PXR_TRANS: Attagene TRANS-FACTORIAL HepG2 Assay for human Pregnane X Receptor (PXR) (AID 2283008). The method, boiled down:
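Measures mRNA induction of a GAL4-UAS-driven reporter in human HepG2 cells transiently expressing PXR fused to Gal4, following 24 h treatment. DMSO served as negative control and baseline.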

In assay [8] the target is sheep Cyclooxygenase-1 (Cox1), PTGS1 (gene 443551) (UniProt P05979). Nature of the assay: NVS_ENZ_oCOX1: NovaScreen (NVS) Enzymatic Assay for sheep Cyclooxygenase-1 (Cox1) (AID 2283239).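 Further: actives reduce cyclooxygenase activity so potencies are for inhibitors.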 The method, boiled down: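 COX1 from ovine seminal vesicles, activity read colorimetrically about 0.66 h after dosing. Primary screen in duplicate at 25 uM; actives retested in concentration series; loss of signal fitted versus DMSO.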
Sequence of sheep Cyclooxygenase-1 (Cox1), PTGS1 (gene 443551) (P05979 whole entry, looked up): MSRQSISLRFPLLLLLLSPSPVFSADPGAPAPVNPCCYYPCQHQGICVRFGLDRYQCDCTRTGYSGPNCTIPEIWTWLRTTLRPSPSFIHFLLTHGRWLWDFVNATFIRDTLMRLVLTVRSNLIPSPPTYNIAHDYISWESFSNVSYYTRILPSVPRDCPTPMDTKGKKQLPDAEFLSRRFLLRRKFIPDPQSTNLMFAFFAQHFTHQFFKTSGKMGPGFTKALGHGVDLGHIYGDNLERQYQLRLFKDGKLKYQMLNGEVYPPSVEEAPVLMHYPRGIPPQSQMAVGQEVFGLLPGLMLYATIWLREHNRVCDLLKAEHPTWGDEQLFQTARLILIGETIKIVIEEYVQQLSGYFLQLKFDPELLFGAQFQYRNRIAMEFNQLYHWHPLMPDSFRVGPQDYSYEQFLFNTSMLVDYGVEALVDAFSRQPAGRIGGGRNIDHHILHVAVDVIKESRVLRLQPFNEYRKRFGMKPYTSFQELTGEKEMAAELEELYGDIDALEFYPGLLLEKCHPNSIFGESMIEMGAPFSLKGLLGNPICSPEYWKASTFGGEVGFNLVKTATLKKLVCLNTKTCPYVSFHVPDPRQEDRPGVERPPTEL

A short description of assay [9]: CCTE_Harrill_HTTr_Viability_MCF7: CCTE's 6-hour Cell Viability Assessment for the High-Throughput Transcriptomics (HTTr) Platform, in MCF-7 cells cultured in DMEM + 10% fetal bovine serum, Harrill Lab (AID 2284010; active means hit-call score of the fitted dose curve at least 0.9, where 1 is the maximum; inactive means score below 0.9). The method in brief: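 Viability measured through PI dye exclusion by high-content imaging at 6 h post-dosing.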
Assay [10] relates to rat Monoamine Oxidase, MAO-A, Central (MAOAC), gene 29253. The assay is described as follows: NVS_ENZ_rMAOAC: NovaScreen (NVS) Enzymatic Assay for rat Monoamine Oxidase, MAO-A, Central (MAOAC) (AID 2283243).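 Further: potency refers to inhibition seen as signal drop below DMSO baseline.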 The method in brief: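 Inhibition of rat brain-derived MAO-A was read by scintillation counting after 1.5 h exposure. Compounds screened first at 25 uM in duplicate, then in dose series if active.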

Assay [11] has as its target human CYP4F12, CYP4F12 (gene 66002) (UniProt Q9HCS2). Nature of the assay: NVS_ADME_hCYP4F12: NovaScreen (NVS) CYP450-related Enzyme Activity (ADME) Assay for human CYP4F12 (AID 2283111). The method in brief: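 Cell-free fluorescence assay of recombinant human CYP4F12 activity on a specific substrate, read 0.5 h after dosing. Primary screen in duplicate at 10 uM, then concentration series for actives; loss of signal fitted against acetonitrile negative control.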

The target of assay [12] is Norway rat Vesicular Monoamine Transporter (VMAT2), neurotransmitter transporter, Slc18a2 (gene 25549) (UniProt Q01827). Nature of the assay: NVS_TR_rVMAT2: NovaScreen (NVS) Transporter Assay for Norway rat Vesicular Monoamine Transporter (VMAT2), neurotransmitter transporter (AID 2283376).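 Further: actives lower the bound radioligand signal below the DMSO level.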 The method, boiled down:
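Radioligand displacement binding on rat forebrain tissue preparation, filter-based scintillation read-out 1 hour after dosing. Primary screen in duplicate at 25 uM, then concentration series for actives; loss of signal versus DMSO.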

Structures are written as SMILES. “And” between values parts separate entries of the source, which are not always exact repeats. Equal entries are not always repeated. Records with an inconclusive call do not appear. Some structures have more than one record in an assay (separate samples or runs), and their calls can disagree. The source made the active and inactive calls. How the source made its calls, unless noted: active means hit-call score of the fitted dose curve at least 0.9, where 1 is the maximum; inconclusive means response in the unintended direction; inactive means score below 0.9.

Sequence of Androgen receptor (Homo sapiens) (P10275 whole entry, looked up, the tested form may be a part): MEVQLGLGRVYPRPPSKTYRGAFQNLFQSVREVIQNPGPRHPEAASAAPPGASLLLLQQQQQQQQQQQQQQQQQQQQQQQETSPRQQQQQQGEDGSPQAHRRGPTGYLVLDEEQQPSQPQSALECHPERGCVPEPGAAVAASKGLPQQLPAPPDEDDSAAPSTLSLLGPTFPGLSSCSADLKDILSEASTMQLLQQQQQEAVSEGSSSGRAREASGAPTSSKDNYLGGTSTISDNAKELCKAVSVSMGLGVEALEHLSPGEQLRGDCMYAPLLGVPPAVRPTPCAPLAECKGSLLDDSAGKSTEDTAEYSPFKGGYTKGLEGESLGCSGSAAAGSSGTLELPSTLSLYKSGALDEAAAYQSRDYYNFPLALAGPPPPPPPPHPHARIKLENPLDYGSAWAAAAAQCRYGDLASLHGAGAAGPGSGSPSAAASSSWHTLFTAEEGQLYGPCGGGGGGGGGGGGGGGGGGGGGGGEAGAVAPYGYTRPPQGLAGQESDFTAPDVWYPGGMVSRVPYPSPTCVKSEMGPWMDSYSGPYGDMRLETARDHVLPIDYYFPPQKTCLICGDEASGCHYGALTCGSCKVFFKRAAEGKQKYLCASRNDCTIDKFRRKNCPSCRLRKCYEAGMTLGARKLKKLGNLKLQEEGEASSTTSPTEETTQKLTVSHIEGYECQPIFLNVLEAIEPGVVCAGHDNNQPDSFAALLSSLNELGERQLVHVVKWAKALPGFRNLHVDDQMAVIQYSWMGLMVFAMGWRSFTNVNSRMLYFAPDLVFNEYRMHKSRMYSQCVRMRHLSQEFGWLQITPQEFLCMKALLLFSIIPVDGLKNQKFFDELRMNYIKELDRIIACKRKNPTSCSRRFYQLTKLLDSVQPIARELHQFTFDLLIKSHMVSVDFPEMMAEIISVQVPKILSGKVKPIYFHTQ
Sequence of human CYP4F12, CYP4F12 (gene 66002) (Q9HCS2 whole entry, looked up): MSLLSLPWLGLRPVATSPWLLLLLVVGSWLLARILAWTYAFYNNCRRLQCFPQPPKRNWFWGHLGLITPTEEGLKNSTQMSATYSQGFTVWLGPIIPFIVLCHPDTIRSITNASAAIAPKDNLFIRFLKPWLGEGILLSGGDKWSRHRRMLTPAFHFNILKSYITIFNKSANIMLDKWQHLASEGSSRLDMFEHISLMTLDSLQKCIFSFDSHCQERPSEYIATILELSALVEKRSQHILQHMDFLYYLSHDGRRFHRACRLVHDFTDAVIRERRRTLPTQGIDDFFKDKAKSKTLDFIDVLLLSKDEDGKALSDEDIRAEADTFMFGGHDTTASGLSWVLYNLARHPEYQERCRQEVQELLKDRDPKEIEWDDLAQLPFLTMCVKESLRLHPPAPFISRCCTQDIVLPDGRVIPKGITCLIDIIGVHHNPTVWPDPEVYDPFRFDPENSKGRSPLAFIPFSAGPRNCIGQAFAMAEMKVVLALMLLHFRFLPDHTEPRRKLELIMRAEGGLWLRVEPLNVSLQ
Sequence of Peroxisome proliferator-activated receptor gamma (Homo sapiens) (P37231 whole entry, looked up, the tested form may be a part): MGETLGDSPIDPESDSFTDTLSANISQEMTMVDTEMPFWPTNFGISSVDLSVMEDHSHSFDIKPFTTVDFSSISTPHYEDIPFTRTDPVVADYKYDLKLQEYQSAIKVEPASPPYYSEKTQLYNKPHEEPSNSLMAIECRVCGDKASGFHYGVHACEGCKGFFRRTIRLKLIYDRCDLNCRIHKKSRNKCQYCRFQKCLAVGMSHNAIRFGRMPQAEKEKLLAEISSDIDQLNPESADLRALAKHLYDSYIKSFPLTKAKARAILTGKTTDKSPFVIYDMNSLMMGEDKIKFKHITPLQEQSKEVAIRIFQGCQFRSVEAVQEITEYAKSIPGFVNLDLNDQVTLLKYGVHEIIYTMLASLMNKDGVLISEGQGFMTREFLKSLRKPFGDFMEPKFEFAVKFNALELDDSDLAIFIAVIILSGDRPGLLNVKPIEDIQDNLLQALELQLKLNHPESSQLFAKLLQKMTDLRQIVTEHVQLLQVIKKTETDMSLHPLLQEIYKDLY
Sequence of Nuclear receptor subfamily 1 group I member 2 (Homo sapiens) (O75469 whole entry, looked up, the tested form may be a part): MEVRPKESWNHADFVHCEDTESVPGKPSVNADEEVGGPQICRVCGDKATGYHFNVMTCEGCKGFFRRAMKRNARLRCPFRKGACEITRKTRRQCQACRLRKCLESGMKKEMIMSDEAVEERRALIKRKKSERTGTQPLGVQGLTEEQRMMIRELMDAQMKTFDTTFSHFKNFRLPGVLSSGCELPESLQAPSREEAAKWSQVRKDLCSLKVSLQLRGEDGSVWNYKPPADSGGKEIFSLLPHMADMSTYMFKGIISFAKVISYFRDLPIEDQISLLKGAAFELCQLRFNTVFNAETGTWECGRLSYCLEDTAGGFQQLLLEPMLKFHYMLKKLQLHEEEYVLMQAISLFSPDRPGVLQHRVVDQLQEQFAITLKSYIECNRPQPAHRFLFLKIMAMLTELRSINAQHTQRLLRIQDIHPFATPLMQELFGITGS
Sequence of Norway rat Vesicular Monoamine Transporter (VMAT2), neurotransmitter transporter, Slc18a2 (gene 25549) (Q01827 whole entry, looked up): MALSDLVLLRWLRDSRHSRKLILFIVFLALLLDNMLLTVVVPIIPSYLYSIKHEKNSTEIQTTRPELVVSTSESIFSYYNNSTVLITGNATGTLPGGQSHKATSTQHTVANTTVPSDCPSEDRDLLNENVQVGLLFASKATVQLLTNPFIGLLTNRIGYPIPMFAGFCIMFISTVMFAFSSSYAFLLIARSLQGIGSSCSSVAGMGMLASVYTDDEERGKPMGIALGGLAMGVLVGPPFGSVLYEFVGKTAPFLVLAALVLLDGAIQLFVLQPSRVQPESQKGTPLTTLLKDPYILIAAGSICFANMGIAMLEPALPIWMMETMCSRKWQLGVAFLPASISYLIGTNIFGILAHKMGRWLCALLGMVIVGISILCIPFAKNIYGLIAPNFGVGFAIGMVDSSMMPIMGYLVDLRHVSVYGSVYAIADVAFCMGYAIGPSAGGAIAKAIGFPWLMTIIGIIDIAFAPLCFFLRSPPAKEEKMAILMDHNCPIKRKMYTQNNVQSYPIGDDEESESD
Sequence of human Peroxisome Proliferator-activated Receptor delta (PPARd), PPARD (gene 5467) (Q03181 whole entry, looked up, the tested form may be a part): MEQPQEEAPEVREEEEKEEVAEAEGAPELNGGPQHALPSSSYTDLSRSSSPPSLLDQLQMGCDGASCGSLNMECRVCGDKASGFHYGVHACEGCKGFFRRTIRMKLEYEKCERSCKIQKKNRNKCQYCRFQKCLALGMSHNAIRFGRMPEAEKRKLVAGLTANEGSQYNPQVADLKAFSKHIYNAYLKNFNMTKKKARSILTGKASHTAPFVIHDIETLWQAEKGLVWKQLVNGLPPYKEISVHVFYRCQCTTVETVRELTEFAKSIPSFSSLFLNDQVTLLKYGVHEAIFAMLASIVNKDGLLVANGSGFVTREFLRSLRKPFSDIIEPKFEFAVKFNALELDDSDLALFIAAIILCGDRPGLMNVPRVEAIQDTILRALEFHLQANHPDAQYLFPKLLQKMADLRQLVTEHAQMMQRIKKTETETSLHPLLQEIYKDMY

As to `C=C(C)C(=O)OCCC(F)(F)C(F)(F)C(F)(F)C(F)(F)C(F)(C(F)(F)F)C(F)(F)F`, the molecule was called inactive in [1] and in assay [2].

As to `CCO[Si](CCC(F)(F)C(F)(F)C(F)(F)C(F)(F)C(F)(F)C(F)(F)F)(OCC)OCC`, the molecule was classed as inactive in assay [1] and in assay [2].

On to `O=C(O)CCC(F)(F)C(F)(F)C(F)(F)C(F)(F)C(F)(F)C(F)(F)C(F)(F)F`, for which the outcome in assay [1] and in assay [2] was inactive.

`OCC(O)CC(F)(F)C(F)(F)C(F)(F)C(F)(F)F` (centres undefined): the outcome in assay [1] and in assay [2] was inactive.

What is called AC50 is the concentration at which the activity in the assay is half-maximal. `CC(=O)O[C@]1(C(C)=O)CC[C@H]2[C@@H]3C=C(Cl)C4=CC(=O)[C@@H]5C[C@@H]5[C@]4(C)[C@H]3CC[C@@]21C`: the AC50 in [3] was 6.86 µM (active). For the same molecule, the outcome in assay [3] is “inactive”; in the assay with rat CYP2B1, gene 24300, “inactive”; in assay [4], “inactive”.

Take `O=C(CC(=O)C(F)(F)C(F)(F)C(F)(F)F)c1cccs1`: the molecule was called inactive in assay [1] and in assay [2].

Regarding `OC(O)C(F)(F)C(F)(F)F`, the molecule was classed as inactive in [1] and in assay [2].

As for `FC(F)C(F)(F)COCC1CO1` (centres undefined), the outcome in assay [1] and in assay [2] was inactive.

On to `O=[N+]([O-])c1ccccc1Cl`, for which the call in assay [5], in assay [6], in assay [7], in [8] and in assay [9] was inactive.

For the molecule `C#C[C@]1(O)CC[C@H]2[C@@H]3CCc4cc(O)ccc4[C@H]3CC[C@@]21C`, the half-maximal activity concentration (AC50) is 1.46 µM (active) and 1.72 µM (active) in assay [3]; 2.5 µM (active) and 4.16 µM (active) and 1.77 µM (active) in the assay with rat CYP2B1, gene 24300. The result in assay [3] and in [10] was inactive.

Regarding `CCCCC(CC)COC(=O)c1ccccc1C(=O)O` (centres undefined), the outcome in [3], in assay [11] and in assay [12] was inactive.

For the molecule `FC(F)(F)C(F)(F)C(F)(F)C(F)(F)C(F)(F)C(F)(F)CC[Si](Cl)(Cl)Cl`, the molecule was classed as inactive in [1] and in assay [2].

Consider `CN(CCO)S(=O)(=O)C(F)(F)C(F)(F)C(F)(F)C(F)(F)C(F)(F)C(F)(F)C(F)(F)C(F)(F)F`, for which the molecule was classed as inactive in [1] and in assay [2].
